From PubChem BioAssay
Sampled rows, rich in hits. Any-hit rate of the full collection: about 12%.
Shiga toxin inh: Shiga toxin inhibition; actives 9.2% (n = 290,000); inhibition, % at 38.7 µM; Vero cells, Shiga toxin protein synthesis inhibition reporter; in the data active = inhibition mostly above about 28%, no sharp cut-off; inactive = mostly below about 43%; note: 0% is about no effect
Cycloheximide cs: counter-screen for Shiga toxin inhibitors: cycloheximide protein synthesis inhibition; cell reporter, cycloheximide protein synthesis inhibition counterscreen; max response, %; actives 12% (n = 300,000); AID 2314; in the data active = max response mostly above about 13%, no sharp cut-off; inactive = mostly below about 14%; note: read at 38.3 µM for the half of the compounds with a filed dose; 0% is about no effect
Sm TGR block: inhibitors of Schistosoma mansoni thioredoxin glutathione reductase; Q962Y6; purified TGR, DTNB reduction, TNB absorbance 405 nm; Potency, µM (top dose mostly 114 µM), without a hit: at the top dose activity change, negative = inhibition, hits mostly inhibitors; actives 3% (n = 360,000); AID 485364; active = well fitted inhibition curve with a large enough effect; inconclusive = small, poorly fitted or top-dose-only effect; inactive = no such curve, though single readings can be large or run the other way; note: potency is the fitted concentration of half-maximal effect; % is set by controls: 0 for no effect and ±100 for the full control effect; nearly all actives have a fitted effect of over 60% in size
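TGR 20 nM + NADPH 100 uM (dispensed conc.), cpd preinc 15 min RT; start with NADPH (500 uM addition) then DTNB (15 mM addition). Kinetic TNB absorbance, 405 nm filter. Four-parameter Hill fit across titration.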
FMDV antiviral: antivirals against foot and mouth disease virus; FMDV antiviral cell-based qHTS; actives 1.2% (n = 410,000); Potency, µM (titrated, usually from 57.9 µM), for inactives: at the top dose activity change, negative = inhibition, hits mostly inhibitors; calls by dose curve; tested in HEK293T cells; note: read-out not given here; potency is the fitted concentration of half-maximal effect; % is set by controls: 0 for no effect and ±100 for the full control effect; nearly all actives have a fitted effect of over 45% in size
* hit, by the source's call; ? = inconclusive; . = no result given; + = active, no number; [ ] = another dose, or the depositor's remark.

SMILES	Shiga toxin inh	Cycloheximide cs	Sm TGR block	FMDV antiviral
CCOCC(=O)Nc1cc(C(=O)Nc2cccc(C)c2C)ccc1Cl	-16.3	12.8	2.9%	.
COc1ccc(Nc2nc(-c3cccnc3)cs2)c(OC)c1	37.8*	37.5*	0.7%	40.9%
C[C@H](N)C(=O)NCC(=O)N[C@H]1CSSC[C@@H](C(=O)O)NC(=O)[C@H](CO)NC(=O)[C@H]([C@@H](C)O)NC(=O)[C@H](Cc2ccccc2)NC(=O)[C@H]([C@@H](C)O)NC(=O)[C@H](CCCCN)NC(=O)[C@@H](Cc2c[nH]c3ccccc23)NC(=O)[C@H](Cc2ccccc2)NC(=O)[C@H](Cc2ccccc2)NC(=O)[C@H](CC(N)=O)NC(=O)[C@H](CCCCN)NC1=O	-11.6	0.4	.	.
COc1ccccc1CNc1cc(C)nc2nc(-c3ccc(C)cc3)nn12	.	.	1.7%	-0.1%
CCC(CC)C(=O)Nc1cccc(C(=O)Nc2ccc3c(c2)OCO3)c1	79.8*	43.2*	-4.2%	40.6%
COc1ccc(-c2cn3nc(N4CCC(C(=O)Nc5ccccc5OC)CC4)sc3n2)cc1	.	.	-12.3%	-15.5%
Cc1ccccc1-c1nc(CS(=O)(=O)CC(=O)NC2CCCC2)c(C)o1	-7.6	-5.7	39.8µM*	-14.6%
CCCSc1oc(-c2ccco2)nc1S(=O)(=O)c1ccc(Br)cc1	.	.	-35.9%	7.3%
CCN(CC)CCN(C(=O)c1cc2c(ccc3ccccc32)oc1=O)c1nc2cc3c(cc2s1)OCCO3	11.4	21.3*	-6.5%	-1.9%
CCOc1ccccc1/C=C/c1onc(C)c1S(=O)(=O)N1CCC(C(=O)N2CCCCC2)CC1	.	.	2.4%	-2.1%
CC(NC(=O)COC(=O)C12CC3CC(CC(Br)(C3)C1)C2)c1ccccc1 (stereo not drawn)	.	.	.	-12.0%
O=[N+]([O-])c1cc(-c2cnc3ccccc3n2)ccc1Oc1ccc(Cl)cc1	39.3*	37.9*	3.5%	25.3%
CN1c2ccccc2C(C)(C)C12CC(CCl)=NO2 (stereo not drawn)	14.6	-3.0	39.8µM*	?
COCCn1c(SCC(=O)NCc2ccco2)nnc1C(C)C	-4.9	-1.2	44.7µM*	-12.5%
CN1C(=O)N(C)C2(c3ccccc3)NC(=O)NC12c1ccccc1 (stereo not drawn)	26.2	-1.8	-22.6%	-20.0%
COC(=O)c1c(SCc2ccc(C#N)cc2)nc(=O)[nH]c1C	-14.4	-2.1	-4.6%	-16.6%
COc1ccc(-c2nc(CS(=O)CC(=O)NCc3cccnc3)c(C)o2)cc1 (stereo not drawn)	-15.0	-2.9	-33.2%	-13.4%
N#Cc1nc(Cc2ccccc2)oc1NCc1ccccc1	+	27.9*	-6.9%	1.7%
CCCCn1c(=O)c2oc3ccccc3c2n(CC(=O)Nc2cc(C)ccc2C)c1=O	.	.	2.6%	-20.7%
COc1cc(C=O)ccc1OCc1ccncc1	-4.3	-1.5	2.4%	-16.0%
COc1ccc(-c2cn3cccnc3n2)cc1NC(=O)Nc1cc(C)ccc1C	.	.	-12.7%	5.3%
CCc1nnc2n1N=C(c1ccc(-c3cc(Cl)ccc3Cl)o1)CS2	-3.0	-0.8	26.7%	?
Cc1ccccc1CNC(=O)c1oc2c(c1C)-c1nn(Cc3ccc(Cl)cc3)cc1CC2	.	.	16.8%	-23.5%
O=C(OC1CCCCC1)c1ccc2c(c1)C1C=CCC1C(C(=O)O)N2 (stereo not drawn)	-11.3	7.9	3.16µM*	.
CC(=O)Nc1ccc2nc(-c3cccn3C)[nH]c2c1	.	16.7*	-2.0%	20.9%
SMILES	Shiga toxin inh	Cycloheximide cs	Sm TGR block	FMDV antiviral
COCc1c(C(=O)N2CCC(N(C)C)C2)cnn1-c1ncc2c(n1)-c1ccccc1CCC2 (stereo not drawn)	.	.	.	-8.7%
COc1ccc(CNS(=O)(=O)c2ccc(-c3cc(C(F)(F)F)on3)s2)cc1OC	.	.	10.8%	0.0%
CCN(CC)CCN(C(=O)c1ccc2ccccc2c1)c1nc2ccc(F)cc2s1	51.2*	8.9	-12.9%	-18.8%
O=C(NC[C@@H]1CCCN2CCCC[C@H]12)c1cnn(-c2nccc(-c3ccco3)n2)c1C1CC1	.	.	.	-9.0%
O=C(Nc1cccs1)Nc1ccc(Br)cc1F	194.2*	67.0*	-2.5%	19.3%
C/C(=N\NC(=O)c1cccnc1)c1ccccc1	5.1	13.1*	5.5%	70.8%
CC(=O)c1c(C)[nH]c(C2=NNC(=NC(C)(C)C)SC2)c1C	82.2*	29.4*	-32.6%	36.2%
CCOC(=O)c1c(-c2ccccc2)oc2ccc(N(C(C)=O)S(=O)(=O)c3ccc(CC)cc3)cc12	.	.	9.4%	-10.2%
Nc1nccc(-c2ccc(-n3cccc3)cc2)n1	52.7*	23.2*	-6.3%	20.6%
CCN(C(=O)c1cc2cc3ccc(OC)cc3nc2o1)c1cccc(C)c1	.	.	-2.0%	-1.6%
O=C(NC1CCCCCC1)c1cc2c(=O)n3ccccc3nc2s1	74.8*	29.0*	0.3%	59.4%
COc1ccc(CNC(=O)c2ccc(CNS(=O)(=O)c3ccc(F)cc3)cc2)cc1	.	.	25.9%	-9.2%
COc1ccccc1N1C(=O)NC(=O)/C(=C\c2cnn(-c3ccccc3)c2)C1=O	47.5*	13.3	4.6%	?
